Structures are written as SMILES. The source made the active and inactive calls.

Assay [1] in a line: compound effects on lung adenocarcinoma cell viability – A549, calcein-AM fluorescence, 48 h, basal, profiling panel (AID 1162). Particulars: higher = more signal.
The nature of assay [2]: compound effects on differentiated 3T3-L1 adipocyte viability – cell-based, 3T3-L1 adipocytes, calcein-AM fluorescence, 48 h, basal, profiling panel (AID 1163). Particulars: 3T3-L1 adipocytes viability, higher = more signal.
A short description of assay [3]: compound effects on hepatocellular carcinoma cell viability – HepG2, calcein-AM fluorescence, 48 h, basal, profiling panel (AID 1164). Particulars: higher = more signal.
The nature of assay [4]: compound effects on multiple myeloma cell viability – MM1S, calcein-AM fluorescence, 48 h, basal, profiling panel (AID 1165).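 Further: viability of MM1S multiple myeloma cells under basal unstimulated conditions.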 Particulars: higher = more signal.
Assay [5] in a line: calcein-AM signal in unstimulated myeloma cells – cell-based, calcein-AM fluorescence, 48 h, PK04 Diversity Set, profiling panel (AID 1166).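 Further: cells grown under basal conditions without added stimulus.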 Particulars: RPMI8226 myeloma viability, higher = more signal.
Assay [6] in a line: JC-1 mitochondrial signal, unstimulated HepG2 cells – cell-based, JC-1 fluorescence, 24 h, 100 nL compound, profiling panel (AID 1167). Particulars: HepG2 mitochondrial potential, higher = more signal.
Assay [7] in a line: JC-1 mitochondrial signal, unstimulated adipocytes – cell-based, JC-1 fluorescence, 3T3-L1 adipocytes, 24 h, 100 nL compound, profiling panel (AID 1168). Particulars: JC-1 mitochondrial fluorescence, higher = more signal, called active from +8 up or from −8 down.
Assay [8] can be described thus: JC-1 mitochondrial signal, unstimulated myeloma cells – cell-based, JC-1 fluorescence, RPMI8226, 24 h, 100 nL compound, profiling panel (AID 1169). Particulars: JC-1 mitochondrial potential fluorescence, higher = more signal.
The nature of assay [9]: JC-1 mitochondrial signal, unstimulated MM1S myeloma – cell-based, JC-1 fluorescence, 24 h, 100 nL compound, profiling panel (AID 1170). Particulars: MM1S mitochondrial potential, higher = more signal.
The nature of assay [10]: resazurin metabolic signal in A549 cells – cell-based, resazurin fluorescence, 24 h, PK04 Diversity Set, profiling panel (AID 1171). Particulars: A549 viability, higher = more signal, called active from +8 up or from −8 down. On the technique in general: Resazurin is reduced to fluorescent resorufin, in cell work by metabolically active cells.
Further: test concentration not given here.

On to `COc1ccc(CCN2C(=O)[C@@]3(c4ccc([N+](=O)[O-])cc4)CC(=O)N(C4CCCCC4)[C@@H]3c3ccc(CO)cc32)cc1`, for which the z-score in assay [1] was 0.315; in [2] it was -1.26; in [3], -0.331; in [4] it was 0.199; in assay [5] it was 0.306; in assay [6] it was -1.65. In addition, the z-score in [7] is -0.937 (inactive); in assay [8] it was -0.694; in assay [9], -0.838; in assay [10] it was -0.113 (inactive).

With `O=C1OCCC/C=C\[C@H]2OC34C=CCN(c5ccc6ccccc6c5)C(=O)[C@H]3N(CCCCCCO)C(=O)[C@@H]4C12` (stereo not given in full), the z-score in assay [1] is 1.21; in [2], 0.817; in assay [3] it was 2; in [4], 1.92; in [5], 0.254; in [6], 1.02. For the same molecule, the z-score in assay [7] was 0.4 (inactive); in assay [8], -0.967; in [9] it was -0.257; in assay [10], -0.0595 (inactive).

For `COc1ccc(C(=O)Nc2ccc(CN3C(=O)[C@@]4(O[C@@H](CCn5cc([C@H](O)c6ccccc6)nn5)[C@H]([Si](C)(C)c5ccc(OC)cc5)[C@H]4C)c4ccccc43)cc2)cc1`, the z-score was -0.443 in assay [1]; -0.196 in [2]; -4.62 in assay [3]; -2.72 in assay [4]; -3.02 in assay [5]; 1.73 in [6]. The z-score in assay [7] is 1.17 (inactive); in [8], -1.1; in [9] it was -2.26; in [10] it was -1.15 (inactive).

In the case of `COCCCN1C(=O)[C@@]2(Cc3ccccc31)c1ccccc1C(=O)N(Cc1ccccc1C(F)(F)F)[C@H]2c1ccc(CO)cc1`, the z-score in assay [1] is -0.84; in assay [2], -1.15; in assay [3], -0.539; in assay [4], -0.155; in assay [5], -0.259; in assay [6], -0.451. Further, the z-score was 0.801 (inactive) in assay [7], 0.799 in [8], 0.148 in assay [9] and -0.356 (inactive) in assay [10].

For `CCCC[C@@H]1C[C@H]1[C@@H](NC(=O)c1ccco1)c1ccc(Cl)cc1`, the z-score in [1] is -2.3; in assay [2], -0.679; in assay [3], -0.746; in assay [4], -1.95; in [5] it was -2.24; in [6], 2.38. Besides, the z-score is -0.732 (inactive) in [7], -0.318 in [8], -1.37 in [9] and 0.473 (inactive) in [10].

Take `C#CCN(CC1=CCCCC1)[C@H](c1ccccc1Br)[C@@H](O)Cc1ccccc1`: the z-score was -0.101 in [1]; 0.109 in [2]; 0.455 in assay [3]; -2.26 in assay [4]; -4 in [5]; -1.05 in [6]. Besides, the z-score is -0.352 (inactive) in assay [7], -1.08 in assay [8], -0.635 in assay [9] and 1.2 (inactive) in assay [10].

Regarding `COc1ccc(COC2OC[C@]3(C)[C@H]4C5=C(CN3C(=O)OC(C)(C)C)[C@H](C)C(CO)C(CO)C5CC[C@@H]24)cc1` (stereo not given in full), the z-score is -0.963 in assay [1]; 0.627 in assay [2]; -0.0917 in assay [3]; 0.0355 in assay [4]; -1.17 in [5]; 1.24 in assay [6]. Moreover, the z-score is -0.685 (inactive) in assay [7], 0.429 in assay [8], 0.0993 in assay [9] and -1.34 (inactive) in [10].

In the case of `COc1ccc(CCNC(=O)[C@@]2(C)c3ccccc3C(=O)N(Cc3cc(F)cc(C(F)(F)F)c3)[C@H]2c2ccc(CO)cc2)cc1`, the z-score in assay [1] was 0.805; in assay [2] it was 0.766; in [3] it was 0.41; in assay [4], -1.86; in assay [5], -2.07; in assay [6], 0.857. Further, the z-score is -0.633 (inactive) in [7], -0.601 in assay [8], 1.08 in assay [9] and 0.396 (inactive) in assay [10].

Consider `C=C(CCCC)C(=O)CC[C@H](OC(=O)c1cccnc1)c1ccccc1OCCO`, for which the z-score in assay [1] was 0.414; in assay [2], 1.54; in assay [3], -0.664; in [4], -3.22; in assay [5] it was -1.65; in assay [6] it was 0.663. The z-score in assay [7] is -0.916 (inactive); in [8], -0.587; in [9], -0.491; in [10], 1.1 (inactive).

On to `CS(=O)(=O)CCOC(=O)C1=CC(CCCO)=CC(c2ccc(CN3CCCC3)cc2)N(Cc2cc3c(cc2Br)OCO3)C=C1C(=O)OCCS(C)(=O)=O` (stereo not given), for which the z-score is 1.94 in assay [1]; -0.0958 in assay [2]; -0.0078 in [3]; -0.315 in assay [4]; 0.0614 in [5]; 3.02 in [6]. Further, the z-score in [7] is 0.771 (inactive); in assay [8], 0.00988; in assay [9], 1.29; in assay [10], 0.778 (inactive).

Consider `C=CC[C@@]1(C(N)=O)N=C(c2ccc(OCCCO)cc2)O[C@@H]1c1ccccc1CN=[N+]=[N-]`, for which the z-score in assay [1] was 0.0465; in assay [2], 1.69; in [3], 0.0287; in [4], 0.204; in assay [5] it was -0.189; in assay [6], -2.45. Further, the z-score in [7] is -0.337 (inactive); in assay [8] it was -0.231; in assay [9] it was -1.79; in [10], -0.29 (inactive).

As for `COc1cc2c(cc1O)C=[N+](Cc1cccc(OC(F)(F)F)c1)CC2`, the z-score in assay [1] is 1.45; in assay [2], 0.0197; in assay [3] it was 1.2; in assay [4], 1.25; in assay [5] it was 0.346; in assay [6] it was 1.01. For the same molecule, the z-score in [7] was 0.0547 (inactive); in assay [8], 0.145; in assay [9], -0.471; in [10], -1.68 (inactive).

On to `CC(C)C(CO)N1C(=O)[C@@H]2[C@H]3C(=O)OCC=C[C@H]3OC23C=CCN(C(C)C)C(=O)[C@@H]13` (stereo not given in full), for which the z-score is -0.368 in assay [1]; 0.877 in assay [2]; -0.185 in assay [3]; -0.181 in assay [4]; 0.642 in assay [5]; -0.304 in assay [6]. Also, the z-score in assay [7] was 0.148 (inactive); in assay [8] it was -0.0287; in assay [9], -0.0116; in [10], 0.711 (inactive).

As to `C=CCOC(=O)[C@H]1[C@@H]2C(=O)O[C@@H](c3ccccc3)[C@@H](c3ccccc3)N2[C@@H](c2ccc(OCCOC(=O)[C@@H]3C[C@@H]4C(=O)N5CCC[C@H]5C(=O)N4[C@@H]3c3cccc(OCCO)c3)cc2)[C@]12C(=O)Nc1ccccc12`, the z-score in assay [1] was -0.0865; in assay [2], 1.05; in assay [3] it was -0.786; in assay [4], -0.423; in assay [5], 0.107; in [6], -1.41. Also, the z-score was -0.0892 (inactive) in assay [7], -0.737 in assay [8], -0.421 in [9] and -1.65 (inactive) in assay [10].

As to `O=C1OCC=C[C@H]2OC34C=CCN(CCN5CCOCC5)C(=O)[C@H]3N(CCCO)C(=O)[C@@H]4[C@@H]12` (stereo not given in full), the z-score in assay [1] was 0.74; in assay [2], 1.38; in assay [3], 0.811; in [4], 1.11; in [5], -1.16; in [6], -0.326. Besides, the z-score in assay [7] is 0.584 (inactive); in assay [8], 0.676; in [9] it was 0.57; in assay [10], -1.38 (inactive).

Source of the values: PubChem BioAssay.
